Among the data in ChEMBL document CHEMBL2218924, “A broad activity screen in support of a chemogenomic map for kinase signalling research and drug discovery” (Biochem J, 2013) are residual activity values, retold here.

As usually defined, the residual activity is the signal under treatment as a percentage of the control signal.

In experiment [1] the target is T1, Ephrin type-B receptor 1 (Homo sapiens) (UniProt P54762).
T1 sequence (whole entry): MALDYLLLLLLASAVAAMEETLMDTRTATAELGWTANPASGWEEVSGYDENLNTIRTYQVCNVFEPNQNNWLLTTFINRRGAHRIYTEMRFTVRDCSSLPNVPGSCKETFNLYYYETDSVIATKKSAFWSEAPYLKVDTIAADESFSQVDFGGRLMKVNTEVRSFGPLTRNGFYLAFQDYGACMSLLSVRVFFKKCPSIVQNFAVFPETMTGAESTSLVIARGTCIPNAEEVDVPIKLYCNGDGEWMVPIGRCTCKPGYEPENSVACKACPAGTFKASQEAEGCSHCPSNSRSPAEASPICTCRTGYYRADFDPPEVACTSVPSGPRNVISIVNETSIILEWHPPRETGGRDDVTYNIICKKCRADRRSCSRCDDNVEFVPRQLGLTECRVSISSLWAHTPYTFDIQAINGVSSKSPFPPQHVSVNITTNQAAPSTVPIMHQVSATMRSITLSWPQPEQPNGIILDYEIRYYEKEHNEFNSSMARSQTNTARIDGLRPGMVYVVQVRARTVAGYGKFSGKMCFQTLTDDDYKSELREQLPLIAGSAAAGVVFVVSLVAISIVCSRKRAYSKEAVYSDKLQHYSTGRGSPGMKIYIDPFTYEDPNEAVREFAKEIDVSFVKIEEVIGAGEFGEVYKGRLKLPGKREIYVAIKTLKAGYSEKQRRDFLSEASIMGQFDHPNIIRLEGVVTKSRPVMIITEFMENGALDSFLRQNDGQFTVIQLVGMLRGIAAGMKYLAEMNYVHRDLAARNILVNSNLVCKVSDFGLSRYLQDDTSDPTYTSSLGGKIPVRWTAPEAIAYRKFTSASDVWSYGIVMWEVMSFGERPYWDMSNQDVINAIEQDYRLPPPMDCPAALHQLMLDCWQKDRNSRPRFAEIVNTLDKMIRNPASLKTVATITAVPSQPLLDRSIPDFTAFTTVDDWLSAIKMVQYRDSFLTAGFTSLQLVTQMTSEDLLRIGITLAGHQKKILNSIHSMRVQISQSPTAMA
Particulars: at 10 µM; call rule not given here.

In experiment [2] the target is T2, Ephrin type-B receptor 2 (Homo sapiens) (UniProt P29323).
T2 sequence (whole entry): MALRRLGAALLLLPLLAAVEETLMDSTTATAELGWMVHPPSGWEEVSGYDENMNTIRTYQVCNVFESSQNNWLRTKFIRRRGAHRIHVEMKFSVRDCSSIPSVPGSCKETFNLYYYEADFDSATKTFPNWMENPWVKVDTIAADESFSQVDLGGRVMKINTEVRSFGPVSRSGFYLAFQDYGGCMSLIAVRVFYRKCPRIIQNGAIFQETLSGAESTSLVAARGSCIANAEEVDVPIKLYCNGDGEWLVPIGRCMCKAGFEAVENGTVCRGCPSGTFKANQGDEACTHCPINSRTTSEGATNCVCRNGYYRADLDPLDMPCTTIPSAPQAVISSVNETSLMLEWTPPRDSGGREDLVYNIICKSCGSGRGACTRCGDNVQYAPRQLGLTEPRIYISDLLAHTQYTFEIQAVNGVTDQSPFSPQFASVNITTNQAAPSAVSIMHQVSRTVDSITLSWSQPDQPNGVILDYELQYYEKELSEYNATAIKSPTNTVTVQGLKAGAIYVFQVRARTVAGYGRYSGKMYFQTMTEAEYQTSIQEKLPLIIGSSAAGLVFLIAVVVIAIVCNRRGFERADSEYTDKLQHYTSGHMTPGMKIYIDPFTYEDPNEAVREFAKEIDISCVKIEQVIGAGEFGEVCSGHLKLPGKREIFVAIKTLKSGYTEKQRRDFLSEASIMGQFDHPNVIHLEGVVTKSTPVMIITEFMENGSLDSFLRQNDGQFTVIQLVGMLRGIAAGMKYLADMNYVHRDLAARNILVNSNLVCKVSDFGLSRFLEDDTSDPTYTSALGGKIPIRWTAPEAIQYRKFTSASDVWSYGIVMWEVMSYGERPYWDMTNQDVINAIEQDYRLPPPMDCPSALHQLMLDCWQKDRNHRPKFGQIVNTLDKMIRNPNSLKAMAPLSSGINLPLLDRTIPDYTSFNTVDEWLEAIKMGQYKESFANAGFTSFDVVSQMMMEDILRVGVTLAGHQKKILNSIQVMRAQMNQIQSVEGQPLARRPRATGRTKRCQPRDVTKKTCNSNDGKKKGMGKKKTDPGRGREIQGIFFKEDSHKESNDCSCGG
To be noted: at 1 µM.

The target of experiment [3] is T2, Ephrin type-B receptor 2 (Homo sapiens). To be noted: at 10 µM.
Experiment [4] concerns the target T3, Ephrin type-B receptor 3 (Homo sapiens) (UniProt P54753).
T3 sequence (whole entry): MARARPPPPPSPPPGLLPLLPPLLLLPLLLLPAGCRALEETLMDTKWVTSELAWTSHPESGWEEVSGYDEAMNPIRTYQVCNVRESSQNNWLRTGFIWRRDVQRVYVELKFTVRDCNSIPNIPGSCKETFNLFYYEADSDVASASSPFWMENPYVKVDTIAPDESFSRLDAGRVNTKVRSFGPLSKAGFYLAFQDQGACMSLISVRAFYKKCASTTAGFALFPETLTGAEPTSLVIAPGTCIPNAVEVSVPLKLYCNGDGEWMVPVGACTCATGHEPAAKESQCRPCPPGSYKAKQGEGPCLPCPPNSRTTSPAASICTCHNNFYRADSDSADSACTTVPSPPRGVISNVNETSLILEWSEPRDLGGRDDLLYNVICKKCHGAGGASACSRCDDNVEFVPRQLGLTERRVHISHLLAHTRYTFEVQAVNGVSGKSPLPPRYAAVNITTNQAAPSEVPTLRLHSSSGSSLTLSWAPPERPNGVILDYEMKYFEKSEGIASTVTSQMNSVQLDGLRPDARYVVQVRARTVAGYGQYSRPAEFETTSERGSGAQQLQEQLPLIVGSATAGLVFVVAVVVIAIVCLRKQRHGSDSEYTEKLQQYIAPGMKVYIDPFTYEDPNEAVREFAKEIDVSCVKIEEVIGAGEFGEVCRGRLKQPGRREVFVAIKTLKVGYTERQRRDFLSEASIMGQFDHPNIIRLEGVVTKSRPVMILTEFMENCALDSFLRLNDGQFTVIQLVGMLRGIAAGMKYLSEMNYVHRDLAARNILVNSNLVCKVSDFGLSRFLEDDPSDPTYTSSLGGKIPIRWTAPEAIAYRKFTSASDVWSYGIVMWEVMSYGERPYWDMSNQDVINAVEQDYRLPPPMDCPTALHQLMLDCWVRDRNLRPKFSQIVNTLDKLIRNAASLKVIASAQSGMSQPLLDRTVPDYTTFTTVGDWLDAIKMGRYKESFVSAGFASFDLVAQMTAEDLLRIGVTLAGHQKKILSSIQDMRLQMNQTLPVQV
Particulars: at 1 µM.

Experiment [5] concerns the target T3, Ephrin type-B receptor 3 (Homo sapiens). Particulars: at 10 µM.
For experiment [6], the target named is T4, Ephrin type-B receptor 4 (Homo sapiens) (UniProt P54760).
T4 sequence (whole entry): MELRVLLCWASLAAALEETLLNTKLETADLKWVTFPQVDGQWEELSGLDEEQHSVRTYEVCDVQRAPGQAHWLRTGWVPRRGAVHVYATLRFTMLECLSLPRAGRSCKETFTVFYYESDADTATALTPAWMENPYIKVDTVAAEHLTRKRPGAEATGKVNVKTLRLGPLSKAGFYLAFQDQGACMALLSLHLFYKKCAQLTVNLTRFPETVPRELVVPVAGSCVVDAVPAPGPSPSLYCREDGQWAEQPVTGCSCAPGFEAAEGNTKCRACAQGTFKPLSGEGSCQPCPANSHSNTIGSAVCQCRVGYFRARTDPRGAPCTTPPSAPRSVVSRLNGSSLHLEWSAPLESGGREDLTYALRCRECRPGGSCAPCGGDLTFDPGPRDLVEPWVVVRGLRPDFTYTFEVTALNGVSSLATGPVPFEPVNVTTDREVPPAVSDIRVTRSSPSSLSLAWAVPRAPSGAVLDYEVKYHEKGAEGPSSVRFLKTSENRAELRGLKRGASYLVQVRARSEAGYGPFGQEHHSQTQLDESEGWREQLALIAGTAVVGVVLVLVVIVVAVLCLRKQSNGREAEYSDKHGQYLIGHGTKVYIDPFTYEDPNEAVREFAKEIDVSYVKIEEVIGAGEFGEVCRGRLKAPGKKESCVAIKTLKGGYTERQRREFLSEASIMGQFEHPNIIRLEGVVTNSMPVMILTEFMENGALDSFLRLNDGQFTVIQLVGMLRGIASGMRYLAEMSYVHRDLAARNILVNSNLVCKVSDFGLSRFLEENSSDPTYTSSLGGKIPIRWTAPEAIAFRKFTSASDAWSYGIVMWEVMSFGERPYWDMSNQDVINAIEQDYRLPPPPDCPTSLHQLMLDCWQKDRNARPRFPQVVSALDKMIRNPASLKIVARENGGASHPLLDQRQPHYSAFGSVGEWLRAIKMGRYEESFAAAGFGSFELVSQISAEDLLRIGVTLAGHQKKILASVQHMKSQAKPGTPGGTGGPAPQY
Particulars: at 1 µM.

In experiment [7] the target is T4, Ephrin type-B receptor 4 (Homo sapiens). Particulars: at 10 µM.
For experiment [8], the target named is Receptor tyrosine-protein kinase erbB-4 (Homo sapiens) (UniProt Q15303). Particulars: at 1 µM.
Sequence of Receptor tyrosine-protein kinase erbB-4 (Homo sapiens) (Q15303 whole entry): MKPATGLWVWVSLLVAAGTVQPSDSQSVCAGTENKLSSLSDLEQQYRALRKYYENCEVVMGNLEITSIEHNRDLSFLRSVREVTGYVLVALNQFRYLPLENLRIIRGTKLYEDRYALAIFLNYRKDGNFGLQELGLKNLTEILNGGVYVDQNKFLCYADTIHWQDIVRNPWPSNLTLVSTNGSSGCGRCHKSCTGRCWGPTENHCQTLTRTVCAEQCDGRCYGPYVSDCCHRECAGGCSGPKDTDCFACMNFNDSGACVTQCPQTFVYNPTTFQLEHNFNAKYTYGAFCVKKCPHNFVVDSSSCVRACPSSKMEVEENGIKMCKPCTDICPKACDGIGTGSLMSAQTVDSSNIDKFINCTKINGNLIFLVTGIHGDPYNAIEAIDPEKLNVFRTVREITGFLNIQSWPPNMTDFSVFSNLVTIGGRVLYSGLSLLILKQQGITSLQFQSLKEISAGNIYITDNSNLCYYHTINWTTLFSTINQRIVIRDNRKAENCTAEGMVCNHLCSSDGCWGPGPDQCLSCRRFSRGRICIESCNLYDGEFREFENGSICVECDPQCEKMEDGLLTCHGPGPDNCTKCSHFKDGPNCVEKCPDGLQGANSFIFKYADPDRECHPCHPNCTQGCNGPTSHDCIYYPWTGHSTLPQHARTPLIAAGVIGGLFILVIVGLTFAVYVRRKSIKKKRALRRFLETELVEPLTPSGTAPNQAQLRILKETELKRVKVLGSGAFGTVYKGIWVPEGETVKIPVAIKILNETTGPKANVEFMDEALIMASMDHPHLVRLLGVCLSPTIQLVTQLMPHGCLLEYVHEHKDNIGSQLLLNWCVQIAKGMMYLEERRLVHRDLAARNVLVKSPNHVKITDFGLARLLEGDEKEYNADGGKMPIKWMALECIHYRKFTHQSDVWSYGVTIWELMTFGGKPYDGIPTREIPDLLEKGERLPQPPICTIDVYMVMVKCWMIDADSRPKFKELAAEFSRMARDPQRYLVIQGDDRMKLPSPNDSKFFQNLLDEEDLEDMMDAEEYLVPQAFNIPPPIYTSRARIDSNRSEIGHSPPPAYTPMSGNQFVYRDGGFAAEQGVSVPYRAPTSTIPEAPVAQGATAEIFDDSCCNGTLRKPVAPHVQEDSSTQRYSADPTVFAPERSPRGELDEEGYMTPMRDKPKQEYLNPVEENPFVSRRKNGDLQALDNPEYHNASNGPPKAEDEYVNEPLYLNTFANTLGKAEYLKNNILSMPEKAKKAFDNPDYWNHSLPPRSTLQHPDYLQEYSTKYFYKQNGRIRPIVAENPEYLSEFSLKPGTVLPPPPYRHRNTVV
Experiment [9] has the same target. To be noted: at 10 µM.
Experiment [10] concerns the target Focal adhesion kinase 1 (Homo sapiens) (UniProt Q05397). To be noted: at 1 µM.

Sequence of Focal adhesion kinase 1 (Homo sapiens) (Q05397 2-1052 limits assumed): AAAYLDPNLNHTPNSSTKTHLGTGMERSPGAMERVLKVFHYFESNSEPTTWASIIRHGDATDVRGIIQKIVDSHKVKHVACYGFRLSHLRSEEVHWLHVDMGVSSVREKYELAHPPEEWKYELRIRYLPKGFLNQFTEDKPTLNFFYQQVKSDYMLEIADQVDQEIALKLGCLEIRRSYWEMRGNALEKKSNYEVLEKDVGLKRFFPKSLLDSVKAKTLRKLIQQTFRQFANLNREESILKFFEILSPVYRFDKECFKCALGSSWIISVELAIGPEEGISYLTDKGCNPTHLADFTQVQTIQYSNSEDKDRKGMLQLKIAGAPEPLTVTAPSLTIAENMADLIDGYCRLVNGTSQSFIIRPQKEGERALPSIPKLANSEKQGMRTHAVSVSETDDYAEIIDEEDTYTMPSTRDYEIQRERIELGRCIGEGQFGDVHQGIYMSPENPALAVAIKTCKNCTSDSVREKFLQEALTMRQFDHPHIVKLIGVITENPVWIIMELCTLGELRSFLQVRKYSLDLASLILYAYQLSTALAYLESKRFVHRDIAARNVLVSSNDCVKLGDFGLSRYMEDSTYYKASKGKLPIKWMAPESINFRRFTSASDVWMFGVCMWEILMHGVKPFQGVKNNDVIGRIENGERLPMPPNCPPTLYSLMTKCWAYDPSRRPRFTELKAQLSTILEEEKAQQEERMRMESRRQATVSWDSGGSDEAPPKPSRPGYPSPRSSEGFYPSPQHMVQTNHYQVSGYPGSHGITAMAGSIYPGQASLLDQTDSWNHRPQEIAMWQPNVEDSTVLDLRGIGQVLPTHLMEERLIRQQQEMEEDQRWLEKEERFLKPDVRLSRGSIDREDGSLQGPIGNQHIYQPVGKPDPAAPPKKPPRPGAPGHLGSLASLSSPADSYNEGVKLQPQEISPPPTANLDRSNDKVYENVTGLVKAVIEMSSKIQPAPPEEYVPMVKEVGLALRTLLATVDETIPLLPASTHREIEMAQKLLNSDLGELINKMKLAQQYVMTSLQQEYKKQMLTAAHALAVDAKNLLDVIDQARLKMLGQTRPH

Turning to `Cn1cnc2cc3c(Nc4cccc(Br)c4)ncnc3cc21`, the residual activity was 42% in experiment [1]; 77% in experiment [2]; 5% in [3]; 110% (inactive) in [4]; 123% in experiment [5]; 31% in experiment [6]. In addition, the residual activity was 4% in experiment [7], 72% in experiment [8], 75% in experiment [9] and 82% in experiment [10].
